Screening results from PubChem.
Only some compounds are listed: those with a hit (about 4.9% of all), similar ones and a draw of the others.
Platelet DG rel: platelet dense granule release activity | human platelet-rich plasma, SFLLRN dense granule ATP release, luminescence | inhibition, %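 (compounds screened at 7.5 µM in platelet-rich plasma)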 | 300,000 compounds, 0.22% hits | AID 1663;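 active = mean replicate score, as percent of positive control, at or above 50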
dFosB act: enhances mouse delta FosB homodimer DNA binding; 340,000 compounds, 0.99% hits; activation, % at 25 µM; purified delta FosB, TAMRA-CDK5 oligo fluorescence polarization; percent of positive-control signal above neutral wells; P13346;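 active = mean activation above about 17%, with every replicate also reaching it, limit read from the data, passing the limit was not always enough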
Target sequence (P13346 whole entry, looked up): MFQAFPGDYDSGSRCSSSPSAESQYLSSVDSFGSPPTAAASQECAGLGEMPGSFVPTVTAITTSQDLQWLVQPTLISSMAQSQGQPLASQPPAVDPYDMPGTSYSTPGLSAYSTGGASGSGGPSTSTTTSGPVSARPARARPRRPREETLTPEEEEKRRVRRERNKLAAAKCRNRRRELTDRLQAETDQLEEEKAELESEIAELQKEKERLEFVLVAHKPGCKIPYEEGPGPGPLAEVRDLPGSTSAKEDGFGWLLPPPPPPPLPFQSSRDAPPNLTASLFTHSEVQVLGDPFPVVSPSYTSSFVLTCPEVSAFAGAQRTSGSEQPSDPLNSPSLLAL
HSF1 inhib: HSF1 inhibition; NIH3T3-HGL HSE-luciferase, MG132-induced, luminescence 8 h; active compounds read low; activity change, negative = inhibition, % at 7.5 µM (by protocol); 300,000 compounds, 0.77% hits;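 active = more than half of replicate wells show activity change below -50%, luminescence cut by over half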;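 also: luciferase reports HSF-1 transcriptional activity via heat shock element; 0% = median of DMSO wells and -100% = zero luminescence signal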
HSF1 activator: increases HSF-1 driven luciferase reporter signal; NIH3T3-HGL HSF-1 luciferase reporter, MG132, 8 h; 100% = twice DMSO control signal; activation, % at 9 µM; 300,000 compounds, 1.7% hits; AID 504408;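 active = mean replicate activation of at least 50% with a set share of replicates each reaching 50%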;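 also: 0% = median of the neutral control wells and 100% = twice that signal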
MPTP inh: inhibitors of mitochondrial permeability transition pore. isolated mouse mitochondria, Ca2+ swelling absorbance, 30 min. inhibition, % at 10 µM. 360,000 compounds, 1.4% hits. AID 602449;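 active = inhibition of 50% or more, scaled per plate between neutral and stimulator controls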;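 also: 0% = DMSO wells given calcium and 100% = 1 mM EGTA wells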
HSP90 refold inh: HSP90 refolding inhibition in rabbit reticulocyte lysate; luciferase refolding luminescence, 3 h; inhibition, % at 5.6 µM; 290,000 compounds, 0.91% hits; AID 1789;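 active = inhibition above the screen-wide mean plus 3 SD, computed separately per campaign, cut at about 16% in these data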;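 also: 0% = DMSO wells and 100% = 60 µM geldanamycin wells; inhibitors lower the luminescence because luciferase stays unfolded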
MPTP counter: Rhodamine 123 counter-screen of mitochondrial pore hits; AID 624504; inhibition, % at 10 µM; 5,000 compounds, 78% hits; isolated mitochondria, membrane potential, Rhodamine 123 fluorescence; shares compounds with MPTP inh; in the data active = inhibition above about 22%;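 also: 0% = DMSO vehicle and 100% = positive control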
MPTP swell DR: MPTP inhibition, dose response swelling confirmation | shares compounds with MPTP inh | isolated mitochondria swelling, absorbance | IC50, µM | 780 compounds, 58% hits; in the data active = IC50 below about 20 µM
MPTP counter DR: MPTP inhibitor counter-screen activity, dose response. AID 651564. isolated mitochondria counterscreen, fluorescence read-out. IC50, µM. shares compounds with MPTP inh. 780 compounds, 49% hits; in the data active = IC50 below about 80 µM
Active calls of the source: *; i = inactive; x = no result shown.

SMILES	Platelet DG rel	dFosB act	HSF1 inhib	HSF1 activator	MPTP inh	HSP90 refold inh	MPTP counter	others
CSc1nc(N)nc(SCC(=O)Nc2cccc(F)c2)c1C#N	-1	-6	16	18	93*	1	87*
CCN(CCC(=O)Nc1ccc(Br)c(C)c1)Cc1ccccc1	5	-4	10	16	80*	3	5	MPTP swell DR=i;MPTP counter DR=28*
CCc1cc2c3c(c1)C(C)CC(C)(C)N3C(=O)/C2=C1\SC(=O)NC1=O (stereo unspecified)	-6	-7	6	-14	55*	1	47*
CCSc1nsc(NC(=O)Nc2cccc(F)c2)n1	5	4	-10	3	98*	1	80*
COCCNCc1cc(C)n(-c2cc(S(=O)(=O)N3CCOCC3)ccc2N2CCCC2)c1C	x	-10	x	x	-1	x	x
C[C@@H]1CN([C@@H](C)CO)C(=O)CCCn2nncc2CO[C@@H]1CN(C)S(=O)(=O)c1ccc2c(c1)OCCCO2	x	x	x	x	0	x	x
CCSc1nnc(CNC(=O)C23CC4CC(CC(C4)C2)C3)n1C1CCCCC1	-3	-8	-5	26	2	2	x
CCc1nnc(NS(=O)(=O)c2ccc(NC(=S)NC(=O)/C=C/c3ccc(C(C)C)cc3)cc2)s1	7	-7	24	41	66*	-7	42*
COc1ccc(OCC(=O)N2CCN(C(=O)c3ccc(F)cc3)CC2)cc1	-3	0	2	-7	0	0	x
O=C(NC1CCCCCCC1)c1cc(COc2ccc3ncccc3c2)on1	-7	-17	-11	2	102*	2	99*
O=S(=O)(N/N=C1/CC(c2ccccc2)Oc2ccccc21)c1ccc(Br)cc1 (stereo unspecified)	-1	-8	5	10	76*	-2	85*
Fc1cccc(Nc2nc(-c3ccncc3)nc3ccccc23)c1	1	-22	-13	-22	85*	-2	85*
CC(=O)N1N=C(c2ccc(C(C)(C)C)cc2)OC1(C)C	-9	-6	-6	16	69*	-1	4	MPTP swell DR=16*;MPTP counter DR=18*
C=CCN(c1ccccc1)S(=O)(=O)c1cccc(C(=O)Nc2ccncc2)c1	-2	-9	0	13	18	x	x
CC1CCC(C(C)C)C(OCC(O)CNC(C)c2ccccc2)C1 (stereo unspecified)	6	3	3	3	77*	3	25*
Cc1ccc(C)c(NC(=O)C2C(c3ccccc3)C2(Cl)Cl)c1 (stereo unspecified)	10	-13	12	20	76*	0	89*
CCN(CC)S(=O)(=O)c1cc([N+](=O)[O-])ccc1NNC(=O)Nc1ccc(F)cc1	15	5	3	3	86*	0	92*
COc1ccccc1OCc1nnc(SCC(=O)N2CCCC2)o1	x	0	-5	-13	0	2	x
Cc1cc(NC(=O)Nc2ccc(F)c(Cl)c2)no1	7	0	-5	17	51*	1	85*
COc1ccc(C(=O)CC(=O)C(=O)Nc2ccccc2)cc1	-32	-5	8	27	3	-1	x
CSc1cccc(NC(=O)Nc2ccccc2)c1	0	-4	8	19	88*	-2	110*
COC(=O)c1sccc1N/N=C/c1cccc(Oc2ccccc2)c1	10	-4	-39	-53	64*	17*	-8	MPTP swell DR=i;MPTP counter DR=>80
CC(C)(C)n1ncc2c(=O)n(Cc3cccc(Cn4cnc5c(cnn5C(C)(C)C)c4=O)c3F)cnc21	x	0	x	x	95*	x	87*
Cc1ccc2nc(NC(=O)CN(C)S(=O)(=O)c3ccc(Br)s3)sc2c1	-2	-2	-2	22	3	-1	x
CCOC(=O)N1CCC(N(CCN(C)C)C(=S)Nc2cccc(SC)c2)CC1	1	-9	-19	-25	2	3	x
COc1ccc(-c2nc3ncccc3o2)cc1NC(=O)c1ccco1	-5	-63	-5	-15	0	0	x
COC(=O)C1=C(C)OC(N)=C(C#N)C1c1ccccc1 (stereo unspecified)	-6	-1	-6	-2	-1	3	x
